Structures are written as SMILES. Out of some 360,000 compounds screened, about 17,000 (4.7%) were called active. Inconclusive results (about 5%) are left out. Rule as the data show it: active = activity change below about -50%; inconclusive = mostly about -30% to -49%; inactive = weaker than that. The list comes from a sample in which actives are over-represented; it also holds similar structures and randomly drawn compounds.
% is scaled to controls: 0 for no effect and ±100 for the full control effect.

The nature of the experiment: qHTS for Inhibitors of Inflammasome Signaling: IL-1-beta AlphaLISA Primary Screen. Conditions: THP-1 LPS/ATP IL-1B secretion, 16 h; at 57.5 µM, active compounds read low. Put shortly: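 THP-1 cells pretreated 1 hr with compounds (up to 57.5 uM final), then stimulated with LPS (250 ng/mL final) plus ATP (1.25 mM final); secreted IL-1B measured by AlphaLISA after 16 hr, decreased signal indicating inhibition.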
For orientation: qHTS replaces the single test concentration by a dilution series.
In the case of `CCOC(=O)C1=CC[C@@H](c2ccncc2)N(S(=O)(=O)c2ccc(C)cc2)C1`, the activity change is 57.8% (inactive). The value for `COC(=O)c1ccccc1N=NNc1ccc([N+](=O)[O-])cc1` was -18.2% (inactive).

Take `O=C(Cn1cc(C(F)(F)F)ccc1=O)Nc1ccc2c(c1)OCCO2`: the activity change is -6.35% (inactive). Under `Cc1cnc(C(=O)OCc2c(C)cc(C(C)(C)C)cc2C)cn1` stands -4.05% (inactive); under `N#CCSc1ccccc1NC(=O)CN1C(=O)NC(CCc2ccccc2)C1=O` (stereo not drawn), 12.1% (inactive). The value for `Cc1ccc2cc(CN(c3ccc(C)c(C)c3)S(C)(=O)=O)c(=O)[nH]c2c1` was -25.8% (inactive). Consider `O=C(Nc1nccs1)c1cc(S(=O)(=O)N2CCOCC2)c(Cl)cc1Cl`, for which the activity change is -105% (active).

On to `O=C(C(Cc1ccccc1)n1cccc1)N1CCN(C2CCCCC2)CC1` (stereo not drawn), for which the activity change is 8.33% (inactive).

In the case of `C[C@@H]1CN([C@@H](C)CO)C(=O)CCCn2nncc2CO[C@H]1CN(C)Cc1ccc(C(F)(F)F)cc1`, the activity change was 14.2% (inactive). Under `Cc1ccc(S(=O)(=O)N2CC3C(=O)C[C@@H](c4ccccc4Cl)N(S(=O)(=O)c4ccc(C)cc4)C3CC2c2ccccc2)cc1` (stereo partly drawn) stands -22% (inactive). Under `COCCNC(=S)N/N=C/c1c(C)[nH]c2ccccc12` stands -69.7% (active); under `O=C(c1cc2ccccc2o1)N1CCN(c2cccc(C(F)(F)F)c2)CC1`, “inactive”; under `Cc1cccc(OP(=O)(Nc2c(C)n(C)n(-c3ccccc3)c2=O)Oc2cccc(C)c2)c1`, -27.9% (inactive). The value for `CCOc1ccc(C(C)=O)cc1COC(=O)CN1C(=O)NC2(CCCC2)C1=O` was -1.02% (inactive); that for `CCc1nc2c(OCCOc3ccccc3)cccn2c1N(C)C(=O)c1cccs1` was -18.6% (inactive). As to `CC1=C(C(=O)N2CCOCC2)CC(CC(=O)NCc2ccco2)C(=O)N1Cc1ccc(F)cc1` (stereo not drawn), the activity change was 17.5% (inactive).

With `CC(C)CNS(=O)(=O)c1ccc(C(=O)Nc2ccc3c(c2)OCO3)cc1`, the activity change is -5.7% (inactive). For the compound `CCCN(CC(=O)Nc1ccccc1C)C(=O)c1ccc(OCC(=O)N2CCOCC2)c(OCC)c1`, the activity change was -6.14% (inactive). The value for `[O-][n+]1onc2c1CCc1[nH]c(-c3ccccc3)nc1-2` was -66.3% (active); that for `COc1cc(OC)cc(C(=O)NCCCn2ccnc2)c1` was 20.1% (inactive); that for `Cc1ccc(C(O)c2ncc(-c3ccccc3F)[nH]2)cc1F` (stereo not drawn) was 0.413% (inactive).

With `CCc1cc(-c2nnn(CCC3COCCO3)c2CC)ccc1-c1cn(Cc2ccc3ccccc3c2)nn1` (stereo not drawn), the activity change is 52.6% (inactive). The value for `CCOC(=O)c1cc(C)nc(S(C)(=O)=O)c1C#N` was -106% (active); that for `Nc1scc(-c2ccncc2)c1Cl` was -0.276% (inactive); that for `CCc1cccc(C)c1N(C(=O)Cn1c(CO)nc2ccccc21)C(C)COC` (stereo not drawn) was -5.47% (inactive). Consider `Cc1cc(C)nc(-n2ncc3c2CC(c2ccc(C(C)C)cc2)CC3=O)n1` (stereo not drawn), for which the activity change is -85.9% (active). The value for `COc1ccccc1-n1nnnc1SCC(=O)NC(=O)Cc1ccccc1` was 4.79% (inactive); that for `CCCn1c(=N)n(CC(=O)c2ccc(Cl)c(Cl)c2)c2ccccc21` was -91.6% (active).

Turning to `COc1ccccc1OCCC(=O)OCC(=O)NCc1ccccc1`, the activity change was 18% (inactive). For the compound `COc1ccc(OC)c(NC(=O)C2CCCN2S(=O)(=O)c2ccc3c(c2)CC(C)N3C(C)=O)c1` (stereo not drawn), the activity change was 11.5% (inactive). The value for `O=C(C(=O)N1CCN(c2ccccc2)CC1)c1ccc2c(c1)OCO2` was -2.25% (inactive); that for `Cc1ccc(NC(=O)COC(=O)CN2CCSC2=O)cc1F` was 4.94% (inactive); that for `CNc1ccc(SC#N)cc1` was -70.1% (active).

In the case of `O=C(c1cc(COc2ccc(F)c(F)c2)on1)N1CCOCC1`, the activity change was -28.7% (inactive).

As for `CC1(Oc2cccc(F)c2)CCN(Cc2ccccc2OC(F)F)C1` (stereo not drawn), the activity change is 29.5% (inactive).

As for `COc1ccc(S(=O)(=O)N2CCOCC2)cc1NC(=O)COc1ccccc1`, the activity change was 6.58% (inactive). Take `O=C(Nc1ccc(F)cc1)N1CCN(c2ccc(F)cc2)CC1`: the activity change was 2.96% (inactive). For `COc1ccccc1-c1nnc(-c2ccc(F)cc2)o1`, the activity change was 6.31% (inactive). The value for `CCCCCCSc1ccc([C@@H]2[C@H]3C(=O)N(CC)C(=O)[C@H]3[C@]3(C(=O)OC)CCCCN23)cc1` was 144% (inactive); that for `CC(=O)N1CCc2c(sc(NC(=O)CCS(=O)(=O)c3ccccc3)c2C#N)C1` was “inactive”; that for `Cc1ccc(N=C2NC(=O)/C(=C/C=C/c3ccco3)S2)cc1C` was -91.3% (active).

With `CCCCCNC(=O)C1C(=O)Nc2ccccc2C(=O)N1C(C)(C)C` (stereo not drawn), the activity change is 6.47% (inactive). The value for `COc1ccc(/C=C(\C#N)C(=O)NCCCn2ccnc2)cc1` was -1.26% (inactive); that for `COc1cc(/C=C2/C(=O)ON=C2C)ccc1OCc1cccc(F)c1` was -6.27% (inactive); that for `CCCCOc1ccc(CSC(=N)N)cc1[N+](=O)[O-]` was -102% (active).

On to `CC1(C(=O)NCc2ccc3c(c2)OCO3)CCN1C(=O)Cc1cccc2ccccc12` (stereo not drawn), for which the activity change was -20.8% (inactive). With `O=C(COC(=O)c1cccc(Cl)c1Cl)NC1CCCCCC1`, the activity change is 4.38% (inactive).

For `Cn1cc(CN2CCC(C(O)CCc3ccccc3)CC2)c(-c2ccccc2F)n1` (stereo not drawn), the activity change was -20.8% (inactive).

Take `COC(=O)C[C@H]1C[C@@H]2c3cc(N(C)C)ccc3O[C@@H]2[C@H](CO)O1`: the activity change was 13.8% (inactive). Under `O=C(Nc1cccc(F)c1)N1C2CCC1CC(O)(c1cccnc1)C2` (stereo not drawn) stands 31.6% (inactive). Consider `O=C(CC1NCCc2ccccc21)Nc1cccc(Cl)c1` (stereo not drawn), for which the activity change was -29.8% (inactive). For `CCOC(=O)C(=Cc1ccccc1OC)C(=O)OCC`, the activity change was -99.3% (active). Take `CCC(c1nc2ccccc2[nH]1)n1c(=O)c(-c2cccs2)nc2ccccc21` (stereo not drawn): the activity change was -20% (inactive).

`CC(=O)c1c(C)[nH]c(C(=O)OCC(=O)Nc2c(C)n(C)n(-c3ccccc3)c2=O)c1C`: the activity change was 30.6% (inactive). With `O=C(Nc1ccn(CCCNCc2ccc3[nH]ccc3c2)c(=O)n1)OCc1ccccc1`, the activity change was -20.2% (inactive).

For the compound `COC(=O)c1ccc(NC(=O)c2ccccc2NS(=O)(=O)c2ccccc2)cc1`, the activity change was -61.7% (active).

Consider `COC(C[C@@H]1O[C@@H]1C(=O)[C@H](C)OCc1ccccc1)OC`, for which the activity change was 8.19% (inactive).

On to `CC(=O)c1ccc(NC(=O)C(C)NCc2ccc(Cl)cc2)cc1` (stereo not drawn), for which the activity change is -14.8% (inactive). Regarding `COc1ccc(C2CC(=O)n3c(nc4ccccc43)S2)cc1OC` (stereo not drawn), the activity change was -17% (inactive). Under `CN1CCN(c2ccncc2S(=O)(=O)N2CCCC2)CC1` stands 21.6% (inactive); under `COc1ccc(CC(=O)Nc2nc(-c3ccc(F)c(F)c3)cs2)cc1OC`, -67.5% (active). Under `CC(=O)NC(Cc1c[nH]c2ccccc12)C(=O)NCCc1ccccc1` (stereo not drawn) stands -9.89% (inactive). Under `CCN1C(=O)[C@@H]2[C@@H]3CN(S(=O)(=O)c4ccccc4C)[C@@H](c4ccc(Cl)cc4)[C@@H]3C(=O)C[C@@H]2C1=O` stands -15.9% (inactive); under `Cc1ccc(CN2CC(N3CCC(Cc4ccccc4)CC3)CS2(=O)=O)cc1` (stereo not drawn), -19.7% (inactive).

As to `CCOC(=O)C1=CCC(c2ccc(F)cc2)N(S(=O)(=O)c2ccc(C)cc2)C1` (stereo not drawn), the activity change was 30.7% (inactive). As for `CN(C(=O)CCN1C(=O)/C(=C/c2ccccc2F)SC1=S)C1CCS(=O)(=O)C1` (stereo not drawn), the activity change is -99.1% (active). Consider `Nc1cccc2c1C(=O)N(Cc1nnc(-c3ccccc3Br)o1)C2=O`, for which the activity change is -5.13% (inactive). Under `Fc1ccccc1/C=N/Nc1cc(N2CCCCC2)ncn1` stands -12% (inactive); under `CCc1ccccc1OCC(=O)Nc1ccc2c(c1)OCCO2`, -6.79% (inactive); under `COc1ccc(C(CNC(=O)c2cccc(S(=O)(=O)Nc3ccc(Br)cc3)c2)N(C)C)cc1` (stereo not drawn), -12.1% (inactive). As for `Cc1ccc(C(=O)N[C@H](C(=O)N2CCN(c3ncccn3)CC2)C(C)C)cc1`, the activity change was -11.5% (inactive). Under `Cc1nc2ccc(N)nc2nc1C` stands 10.3% (inactive); under `O=C(NCc1ccc(Cl)c(Cl)c1)c1cccnc1`, 3.6% (inactive). Under `O=C(C1=C[C@H](c2ccc(C(F)(F)F)cc2)C[C@H](OCc2ccc(CO)cc2)O1)N1CCN(Cc2ccccc2)CC1` stands -80.4% (active); under `CCN(CC)S(=O)(=O)c1ccc(NC(=O)c2cccnc2Cl)c(NC(=O)c2cccnc2Cl)c1`, -102% (active). The value for `COc1ccc(C(=O)CCC(=O)Nc2cccnc2)c(OC)c1` was -9.85% (inactive); that for `COc1ccc(CCNS(=O)(=O)c2cccc([N+](=O)[O-])c2)cc1` was -12.5% (inactive).

For `COc1ccc(NC(=O)CSc2nnc(-c3ccccc3F)n2C2CC2)cc1S(N)(=O)=O`, the activity change is 15.5% (inactive).

Regarding `CCOC(=O)c1c(-c2ccccc2)oc2ccc(OCC(=O)NN)cc12`, the activity change was -28.6% (inactive). The value for `COc1ccccc1NC(=O)C(CC(=O)O)Cc1cc(C)cc(C)c1` (stereo not drawn) was 14.1% (inactive); that for `Cc1ccc(-c2noc(CSc3nnnn3-c3ccccc3)n2)cc1` was -64.8% (active); that for `Cc1nn(Cc2ccc(Cl)cc2)c(Cl)c1/C=N/NC(=O)CNc1ccccc1F` was -13.7% (inactive). Under `COc1ccc(CNC(=O)CN2C(=O)NC3(CCCc4sccc43)C2=O)cc1` (stereo not drawn) stands 8.42% (inactive); under `COc1ccc(-c2cc(C(=O)Nc3ccccc3O)c3ccccc3n2)cc1`, -84.2% (active).

Take `O=C1C(=O)N(c2ccccc2)C(c2ccccc2)C1c1ccccc1` (stereo not drawn): the activity change is 5.18% (inactive). Under `Cc1ccc(/C=C2/SC(=S)N(CCC(=O)NCCCN3CCOCC3)C2=O)cc1` stands -83.3% (active); under `N#Cc1ccc(OCc2nnc(-c3ccc([N+](=O)[O-])cc3)o2)cc1`, -1.57% (inactive); under `Cc1nn(-c2ncc(C(F)(F)F)cc2Cl)c(=O)n1-c1ccccc1`, 24.1% (inactive).

Turning to `CCOc1ccc(-n2c(SCC(=O)Nc3ccc(OC)cc3)nc3sc4c(c3c2=O)CCN(C)C4)cc1`, the activity change is -16% (inactive).

Consider `CCC(=O)OCc1c(C(F)(F)F)nn(C)c1Oc1cccc(C(F)(F)F)c1`, for which the activity change was 2.89% (inactive). Under `O=P(c1ccc2c(c1)OCCO2)(N1CCOCC1)N1CCOCC1` stands 8.69% (inactive); under `COc1cccc(NC(=O)CN(C)C(=O)CSCc2nc3scc(-c4cccs4)c3c(=O)[nH]2)c1`, -57.4% (active); under `CC(Oc1ccc(Cl)cc1)c1ccnn1S(C)(=O)=O` (stereo not drawn), -4.95% (inactive).

Values taken from PubChem BioAssay AID743279 (National Center for Advancing Translational Sciences (NCATS), 2014).
